# PTHR1 agonist – activates the human parathyroid hormone receptor PTHR1 | HEK293 GP2 PTHR1 cells, GloSensor cAMP luminescence, 1 h | Q03431 | Potency, µM (highest dose often 115 µM), most hits filed as activators | hit rate 0.075% among 410,000; further: nearly all actives have a fitted effect of over 55% in size
# Target sequence (Q03431 whole entry, looked up): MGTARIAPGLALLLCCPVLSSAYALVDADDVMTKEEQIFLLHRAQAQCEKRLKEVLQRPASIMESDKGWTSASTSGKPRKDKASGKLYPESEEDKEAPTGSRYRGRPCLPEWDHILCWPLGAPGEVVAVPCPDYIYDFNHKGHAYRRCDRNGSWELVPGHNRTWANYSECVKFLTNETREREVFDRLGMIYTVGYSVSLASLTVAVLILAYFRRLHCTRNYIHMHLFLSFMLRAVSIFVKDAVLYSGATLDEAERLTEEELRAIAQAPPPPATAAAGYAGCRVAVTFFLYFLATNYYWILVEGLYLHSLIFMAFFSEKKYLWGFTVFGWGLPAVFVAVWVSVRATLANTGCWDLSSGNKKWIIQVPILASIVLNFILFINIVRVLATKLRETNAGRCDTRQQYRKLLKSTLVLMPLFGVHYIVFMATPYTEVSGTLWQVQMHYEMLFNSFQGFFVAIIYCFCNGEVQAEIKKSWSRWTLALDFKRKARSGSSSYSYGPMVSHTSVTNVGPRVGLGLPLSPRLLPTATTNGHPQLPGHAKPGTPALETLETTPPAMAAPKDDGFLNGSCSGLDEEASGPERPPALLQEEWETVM
#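 HEK-293-derived GP2 cells expressing PTHR1 and a GloSensor cAMP reporter, 3,000/well, plated overnight, given luciferin plus IBMX (each 0.5 mM as added) for 1 h at 37 °C, then compound for 1 h at 37 °C. Luminescence was read after 15 min at room temperature.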
# KCNH2 3.1 block – blocks the human KCNH2 3.1 channel isoform | U2OS KCNH2 3.1, thallium flux FluxOr; hits give low values | activity change, % (tested at about 1.8 µM) | hit rate 0.95% among 340,000 | AID 720553;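 active means maximum activity change below -70%; inconclusive means maximum activity change from -70% to -50%; inactive means maximum activity change above -50%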;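 further: thallium influx rate constant from kinetic fluorescence after stimulation buffer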
#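 Channel expression came from 3.1 mutant virus (1.77 x 10^8 /mL) applied to suspended U2OS cells for 4 h. Flux was tracked with FluxOr dye plus Red40 quencher, and kinetic rate constants normalized to controls.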
# hERG WT inh – KCNH2 (human, wildtype) channel inhibition; AID 720551; activity change, % at 1.84 µM; hit rate 0.37% among 340,000; U2OS, BacMam KCNH2, thallium flux FluxOr; hits give low values;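 active means maximum activity change below -70%; inconclusive means maximum activity change between -70% and -50%; inactive means maximum activity change above -50%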
#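 U2OS cells transduced with wild-type KCNH2 virus are loaded with FluxOr dye for 45 min, and thallium flux is measured in kinetic reads before and after stimulation buffer. Rate constants are normalized to DMSO controls.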
# RXFP1 ag – agonists of human relaxin receptor RXFP1. hit rate 0.3% among 370,000. HEK293T-RXFP1 cAMP TR-FRET, 30 min; response scale: percent of porcine relaxin response, buffer zero. Potency, µM (highest dose often 57.5 µM), hits mostly activators. Q9HBX9; further: nearly all actives have a fitted effect of over 60% in size
#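 Agonist response is measured as cAMP accumulation in an RXFP1-transfected HEK293T line under PDE4 inhibition. Values are scaled between buffer-only and 29 nM porcine relaxin, and EC50s come from standard Hill equation fits.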
# RXFP1 antagonist – antagonists of human relaxin receptor RXFP1. Q9HBX9. HEK293-RXFP1, relaxin-stimulated cAMP HTRF, 30 min; hits give low values. activity change, negative = inhibition, % at 57.5 µM. hit rate 0.59% among 350,000. AID 1259400;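 active means activity change of -60% or lower, but not beyond a set lower limit; inconclusive means change between -60% and -40%, or beyond the set limit; inactive means change above -40%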
# GRP78 ERSR act – induces the endoplasmic reticulum stress response in human glioma cells | U87-MG GRP78 promoter luciferase reporter, 16 h | Potency, µM, most hits filed as activators | hit rate 0.02% among 420,000; further: series mostly up to about 76 µM; nearly all actives have a fitted effect of over 35% in size
#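 Stably transfected U87-MG human glioma cells carrying a GRP78-based luminescent sensor were seeded at 1000 cells/well, pin-dosed with compounds and incubated 16 h. Luciferase reagent was then added, and end-point luminescence was read after 10 min at room temperature.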
# Numbers stand for hits; - = inactive; ? = inconclusive; . = no result given. The list is not random: actives were taken first. Their share in the collection is about 1.4%. Unless noted, the call rests on the fitted dose curve; in most records, active means well fitted curve in the direction sought with a large enough effect; inconclusive means small, poorly fitted or top-dose-only effect, or another doubt; inactive means no such curve, though single readings can be large; an effect the other way counts as inactive or inconclusive.
SMILES,PTHR1 agonist,KCNH2 3.1 block,hERG WT inh,RXFP1 ag,RXFP1 antagonist,GRP78 ERSR act
CC1CCN(C(=O)c2ccc([N+](=O)[O-])o2)CC1,-,-72,-,-,-,-
O=C(CN1CCCc2ccccc21)NC(=O)NCc1ccccc1,-,-,-,-,-,-
CCCN1CCN(CCNC(=O)Nc2cc(C)ccc2C)CC1,-,-,-,-,-,-
CC(=O)NC(=S)Nc1ccc(N2CCOCC2)c(S(=O)(=O)Nc2cc(Cl)ccc2Cl)c1,-,-82,?,-,-,-
Cc1ccc(S(=O)(=O)N2[C@@H](c3cccc(Cl)c3)C(C(=O)O)=CC[C@H]2c2cccc(Cl)c2)cc1,-,-,-,-,.,-
Cc1csc2nc(-c3cccc(NC(=O)c4ccccc4Cl)c3)cn12,-,.,.,-,.,-
COCCNC(=O)C(c1ccc(Cl)cc1)N(C(=O)Cn1nnc2ccccc21)c1cccnc1 (stereo unspecified),-,-,-,-,-,-
CC(N=Cc1cc([N+](=O)[O-])ccc1O)c1ccccc1 (stereo unspecified),-,-,-170,-,-,-
COc1ccccc1OCC(=O)N(Cc1ccco1)Cc1ccccc1F,-,.,.,-,-62,-
CCn1c(SCC(=O)N2CCOCC2)nnc1C(C)NC(=O)c1ccccc1 (stereo unspecified),-,-,-,-,-,-
CCNc1nc(N)c(C(=O)C23CC4CC(CC(C4)C2)C3)s1,-,-,-,-,-67.6,-
COc1ccc(OCC(=O)Nc2ccc3c(c2)nc(CCN2CCCCC2)n3C)cc1,-,-72,-,-,-,-
CC1CCN(CCCCOc2ccccc2-c2ccccc2)CC1,-,-80,-71,-,-,-
Cc1ccc(Cn2nnc3c(=O)[nH]c(C4CCN(S(=O)(=O)c5cc(C)ccc5C)CC4)nc32)cc1,-,-,-,-,-,-
CCc1nnc(N/N=C/c2ccc(N3CCC(C)CC3)c([N+](=O)[O-])c2)n1N,-,-,-,-,-,-
CC(=O)Nc1ccc(S(=O)(=O)N2CCN(C(=O)c3ncoc3-c3ccccc3F)CC2)cc1,-,-,-,-,-,-
O=C(C(=Cc1ccccc1)CN1CCCCC1)c1ccccc1,-,.,-,.,-72,-
O=C(CCl)NC(Cc1ccccc1)c1ccccc1 (stereo unspecified),-,-,-,-,-,-
CCOC(=O)/C(C#N)=C/c1cc2ccccc2nc1N1CCCCC1,-,-,-,14µM,-,-
CCCNC(=O)c1csc2c1CCCCC2,-,-78,-,-,-,-
Cc1c(C(=O)Nc2ccccc2F)sc2ncnc(N(C)C3CCCCC3)c12,-,.,.,?,-,.
O=C(C1CCCCC1)N1CCC(c2nc3ccccc3[nH]2)CC1,-,-90,-,-,-,-
C/C(=N/NC(=O)CN1CCN(Cc2ccccc2)CC1)c1ccc([N+](=O)[O-])cc1,-,-79.1,-,-,-,-
O=S(=O)(c1ccc(F)cc1)N1CCN(CC(O)COc2ccccc2F)CC1 (stereo unspecified),-,-,-,-,-,-
O=[N+]([O-])c1ccc2c(c1)C(O)n1ncnc1S2 (stereo unspecified),-,-84,-,-,-,-
SMILES,PTHR1 agonist,KCNH2 3.1 block,hERG WT inh,RXFP1 ag,RXFP1 antagonist,GRP78 ERSR act
CCOc1ccc(/C=N/NC(=O)c2nnn(-c3nonc3N)c2CN(C)C2CCCCC2)cc1,-,-,-102,-,-,-
CC(C)N(Cc1ccc(F)cc1)C(=O)c1cc2ccccc2oc1=O,.,.,.,-,.,.
CCc1ccc(C(O)(C(C)C)C(CN2CCOCC2)c2ccccc2)cc1 (stereo unspecified),-,-,-,-,-78,-
Cc1cc(C)c(OCC(=O)N(Cc2cccc(F)c2)Cc2ccco2)c(C)c1,-,.,.,-,-102,-
Cc1cccc(NC(=O)c2ccc(NCCc3ccccc3)c([N+](=O)[O-])c2)c1,-,-189,-,-,-,-
FC(F)(F)c1nc(Sc2ncccc2C(F)(F)F)n[nH]1,-,-,-,-,-,-
Cc1ccc2c(NC(=S)NC(=O)c3ccccc3)cccc2n1,-,-,-,-,-,-
CSc1ccccc1NC(=O)C(=O)c1c[nH]c2ccccc12,-,-,-,-,-60,-
CCOc1ccc(N(CC(=O)NCc2ccc(OC)cc2)S(C)(=O)=O)cc1,-,-77,-,-,-,-
O=C(Nc1cccnc1)C1COc2ccccc2O1 (stereo unspecified),-,-,-,-,-,-
Cc1ccc(NC(=S)NCc2cccn2C)cc1,3.5µM,-,-,-,-,-
COc1cccc(NC(=O)CN(C)C(=O)c2cccc(S(=O)(=O)N3CCN(c4ccccc4)CC3)c2)c1,-,-,-,-,-,-
C/C(=N\NC(=O)c1ccccc1-n1cccc1)C1CC1,-,-76,-,-,-,-
COc1cc(C2Nc3c(F)cccc3C3C=CCC32)cc(Br)c1OC (stereo unspecified),-,-,-,-,-65,-
CCCCN1C(=O)c2ccc(C(=O)Nc3ccc(C)c(S(=O)(=O)N(C)C)c3)cc2C1=O,-,-73.6,-,-,-,-
O=C(CCn1c(=O)[nH]c2ccccc2c1=O)N1CC=C(c2ccccc2)CC1,-,-,-,-,-,-
Cc1ccc(OCCN2CCN(c3nc(NCc4ccco4)c4ccccc4n3)CC2)cc1,-,-104.0,-131.3,-,.,-
CN(C)CCCN(C(=O)c1ccc(S(=O)(=O)N2CCc3ccccc3C2)cc1)c1nc2ccc(F)cc2s1,-,-,?,-,-,-
O=[N+]([O-])c1cc(Cc2ccccc2)cc(C=Nc2ccc(N3CCOCC3)cc2)c1O,-,-,-,-,-75.3,-
Cc1ccc(-n2ncc3c(NCCCN(C)C)ncnc32)cc1Cl,-,.,.,-,-,-
O=C(CN1CCN(CC(=O)c2ccc(Cl)cc2)CC1)c1ccc(Cl)cc1,-,-,-,.,-,-
CC12CCC(=O)N1C(C(=O)N1CCN(S(=O)(=O)c3ccccc3F)CC1)CS2 (stereo unspecified),-,-,-,-,-,-
CCCC(O)(c1ccccc1)C(CN1CCOCC1)c1ccccc1 (stereo unspecified),-,-,-,-,-,-
CCOC(=O)c1sc(NC(=O)Cc2ccc(C)cc2)nc1C,-,-,.,-,-,-
O=C(COC(=O)C1CCN(c2ccc(C(F)(F)F)cn2)CC1)c1ccc(Cl)cc1,-,-,-,-,-,-
COc1ccc(/C=N/NC(=O)c2ccoc2C)cc1CN1CCN(c2ccc(F)cc2)CC1,-,-110.2,-,-,-,-
CCCOC(=O)c1c(-c2ccccc2)c(-c2ccccc2)nn(C)c1=O,-,.,.,-,-65,-

# Screens from PubChem BioAssay.
